About 21,000 targets were measured; listed, in parts, are those with the largest changes and a random draw of the rest.
The targets below were run with Cc1cc(ccc1-c1ccccc1)C(=O)N1CCCN(CC1)C(=O)CCl [compound 10] (assay: probe-labelled cysteine peptide fold change vs DMSO (competition) (log2 fold change); higher = less target engagement (more negative = stronger competition)). Settings: 50 µM; THP-1; incubation time: 4 h.
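Further: competitive profiling in live THP-1 cells: cysteine peptides tagged with an iodoacetamide desthiobiotin (IA-DTB) probe, intensity after compound treatment relative to DMSO-treated cells.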

UniProt Q86X55, sequence (Q86X55 whole entry, looked up): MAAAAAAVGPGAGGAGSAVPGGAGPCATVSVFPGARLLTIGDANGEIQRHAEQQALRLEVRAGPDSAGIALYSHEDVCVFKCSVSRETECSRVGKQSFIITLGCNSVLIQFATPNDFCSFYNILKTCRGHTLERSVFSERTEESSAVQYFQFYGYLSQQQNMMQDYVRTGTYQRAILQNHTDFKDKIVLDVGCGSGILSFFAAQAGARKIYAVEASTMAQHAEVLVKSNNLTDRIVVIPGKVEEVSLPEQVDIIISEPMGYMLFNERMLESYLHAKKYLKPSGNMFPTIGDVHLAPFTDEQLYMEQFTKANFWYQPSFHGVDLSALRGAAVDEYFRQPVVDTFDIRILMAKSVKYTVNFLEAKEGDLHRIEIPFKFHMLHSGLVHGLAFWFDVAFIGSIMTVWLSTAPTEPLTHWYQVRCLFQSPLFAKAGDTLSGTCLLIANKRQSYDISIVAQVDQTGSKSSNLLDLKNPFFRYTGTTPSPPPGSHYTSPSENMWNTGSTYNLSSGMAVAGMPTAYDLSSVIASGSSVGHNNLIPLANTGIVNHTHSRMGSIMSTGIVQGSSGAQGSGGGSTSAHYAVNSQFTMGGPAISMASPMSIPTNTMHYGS
UniProt Q92879, sequence (Q92879 whole entry, looked up): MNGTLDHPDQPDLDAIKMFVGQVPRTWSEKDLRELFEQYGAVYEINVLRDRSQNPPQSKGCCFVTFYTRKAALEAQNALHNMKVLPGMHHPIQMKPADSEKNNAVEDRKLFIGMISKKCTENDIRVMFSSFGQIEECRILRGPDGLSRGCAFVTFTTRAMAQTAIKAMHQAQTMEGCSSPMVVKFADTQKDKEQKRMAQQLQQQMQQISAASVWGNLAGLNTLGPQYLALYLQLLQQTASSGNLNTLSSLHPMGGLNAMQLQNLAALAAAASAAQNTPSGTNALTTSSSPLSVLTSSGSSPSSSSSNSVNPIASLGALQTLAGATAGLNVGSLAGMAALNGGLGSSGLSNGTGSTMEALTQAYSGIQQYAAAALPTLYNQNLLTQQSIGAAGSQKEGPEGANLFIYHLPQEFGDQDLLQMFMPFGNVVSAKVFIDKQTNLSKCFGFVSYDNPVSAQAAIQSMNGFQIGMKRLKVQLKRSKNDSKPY
UniProt Q9BSF8, sequence (Q9BSF8 whole entry, looked up): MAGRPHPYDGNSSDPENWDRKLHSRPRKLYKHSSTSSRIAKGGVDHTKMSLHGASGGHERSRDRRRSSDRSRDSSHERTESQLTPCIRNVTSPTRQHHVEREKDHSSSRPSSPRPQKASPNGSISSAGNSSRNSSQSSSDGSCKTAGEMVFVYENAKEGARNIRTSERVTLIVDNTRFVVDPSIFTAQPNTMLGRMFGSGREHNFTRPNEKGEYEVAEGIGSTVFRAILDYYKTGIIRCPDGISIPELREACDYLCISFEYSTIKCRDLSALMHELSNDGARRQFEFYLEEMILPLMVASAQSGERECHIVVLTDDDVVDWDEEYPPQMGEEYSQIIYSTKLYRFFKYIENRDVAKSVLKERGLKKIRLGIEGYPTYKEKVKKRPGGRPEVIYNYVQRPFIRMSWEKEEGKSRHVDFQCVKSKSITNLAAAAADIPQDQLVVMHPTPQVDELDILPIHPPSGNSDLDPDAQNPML
UniProt O75419, sequence (O75419 whole entry, looked up): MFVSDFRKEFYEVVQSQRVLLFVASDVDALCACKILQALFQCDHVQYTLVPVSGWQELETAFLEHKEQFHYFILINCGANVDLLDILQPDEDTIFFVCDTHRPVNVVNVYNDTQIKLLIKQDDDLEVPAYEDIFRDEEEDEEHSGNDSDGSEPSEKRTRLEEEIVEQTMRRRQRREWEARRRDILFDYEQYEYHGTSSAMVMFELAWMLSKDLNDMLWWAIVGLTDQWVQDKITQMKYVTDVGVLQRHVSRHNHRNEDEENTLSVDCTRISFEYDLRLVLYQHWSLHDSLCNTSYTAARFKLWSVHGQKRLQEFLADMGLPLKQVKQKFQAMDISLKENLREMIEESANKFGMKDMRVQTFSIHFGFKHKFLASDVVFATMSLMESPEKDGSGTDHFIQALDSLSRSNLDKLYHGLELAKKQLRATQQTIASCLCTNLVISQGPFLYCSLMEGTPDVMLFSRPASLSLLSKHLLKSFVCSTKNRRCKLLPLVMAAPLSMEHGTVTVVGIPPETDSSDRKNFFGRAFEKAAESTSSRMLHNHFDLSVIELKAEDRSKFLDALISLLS
UniProt Q9NQS1, sequence (Q9NQS1 whole entry, looked up): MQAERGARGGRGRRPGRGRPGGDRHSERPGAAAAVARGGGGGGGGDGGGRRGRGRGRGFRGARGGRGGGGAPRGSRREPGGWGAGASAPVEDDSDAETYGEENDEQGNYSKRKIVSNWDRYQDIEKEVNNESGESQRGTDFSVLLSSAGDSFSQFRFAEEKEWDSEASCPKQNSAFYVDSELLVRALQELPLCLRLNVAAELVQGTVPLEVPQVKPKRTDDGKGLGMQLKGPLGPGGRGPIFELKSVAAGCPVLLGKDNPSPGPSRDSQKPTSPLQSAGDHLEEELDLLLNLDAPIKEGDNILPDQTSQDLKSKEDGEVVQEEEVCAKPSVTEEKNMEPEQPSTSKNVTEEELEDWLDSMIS
UniProt O00257, sequence (O00257 whole entry): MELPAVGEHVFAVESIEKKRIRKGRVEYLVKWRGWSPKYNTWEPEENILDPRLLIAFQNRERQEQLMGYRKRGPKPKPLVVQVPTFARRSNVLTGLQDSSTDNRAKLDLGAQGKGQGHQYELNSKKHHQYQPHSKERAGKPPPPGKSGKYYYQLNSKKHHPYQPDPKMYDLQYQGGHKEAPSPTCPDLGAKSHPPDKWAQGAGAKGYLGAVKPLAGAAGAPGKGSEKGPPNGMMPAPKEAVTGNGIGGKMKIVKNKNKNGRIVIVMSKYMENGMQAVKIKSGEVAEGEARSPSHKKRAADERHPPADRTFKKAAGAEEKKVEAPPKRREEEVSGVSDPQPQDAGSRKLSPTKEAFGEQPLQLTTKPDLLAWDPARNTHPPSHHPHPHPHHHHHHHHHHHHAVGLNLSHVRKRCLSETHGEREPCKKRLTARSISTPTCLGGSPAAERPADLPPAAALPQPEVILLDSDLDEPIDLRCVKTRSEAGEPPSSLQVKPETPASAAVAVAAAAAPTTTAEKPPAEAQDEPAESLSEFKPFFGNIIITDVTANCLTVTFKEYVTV
UniProt Q8TDN6, sequence (Q8TDN6 whole entry, looked up): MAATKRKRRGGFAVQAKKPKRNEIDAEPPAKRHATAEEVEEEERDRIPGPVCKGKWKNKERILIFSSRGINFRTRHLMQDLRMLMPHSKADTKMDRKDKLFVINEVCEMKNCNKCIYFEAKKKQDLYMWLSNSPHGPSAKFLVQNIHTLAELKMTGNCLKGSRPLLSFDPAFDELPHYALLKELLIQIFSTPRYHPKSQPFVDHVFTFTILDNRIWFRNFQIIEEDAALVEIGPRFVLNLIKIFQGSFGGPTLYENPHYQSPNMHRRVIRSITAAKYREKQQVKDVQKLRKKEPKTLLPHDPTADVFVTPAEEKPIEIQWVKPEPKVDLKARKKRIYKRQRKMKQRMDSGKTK
UniProt P21953, sequence (P21953 whole entry, looked up): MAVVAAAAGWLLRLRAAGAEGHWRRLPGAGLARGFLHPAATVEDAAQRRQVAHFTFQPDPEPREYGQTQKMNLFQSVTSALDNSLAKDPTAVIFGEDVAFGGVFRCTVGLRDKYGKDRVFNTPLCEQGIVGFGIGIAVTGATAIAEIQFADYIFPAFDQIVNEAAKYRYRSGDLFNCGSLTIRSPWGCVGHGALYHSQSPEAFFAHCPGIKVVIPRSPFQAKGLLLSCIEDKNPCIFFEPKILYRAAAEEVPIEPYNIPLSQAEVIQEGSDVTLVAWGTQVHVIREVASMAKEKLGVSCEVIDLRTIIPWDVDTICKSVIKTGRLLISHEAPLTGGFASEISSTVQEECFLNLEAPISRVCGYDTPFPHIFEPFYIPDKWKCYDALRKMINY
UniProt O95696, sequence (O95696 whole entry, looked up): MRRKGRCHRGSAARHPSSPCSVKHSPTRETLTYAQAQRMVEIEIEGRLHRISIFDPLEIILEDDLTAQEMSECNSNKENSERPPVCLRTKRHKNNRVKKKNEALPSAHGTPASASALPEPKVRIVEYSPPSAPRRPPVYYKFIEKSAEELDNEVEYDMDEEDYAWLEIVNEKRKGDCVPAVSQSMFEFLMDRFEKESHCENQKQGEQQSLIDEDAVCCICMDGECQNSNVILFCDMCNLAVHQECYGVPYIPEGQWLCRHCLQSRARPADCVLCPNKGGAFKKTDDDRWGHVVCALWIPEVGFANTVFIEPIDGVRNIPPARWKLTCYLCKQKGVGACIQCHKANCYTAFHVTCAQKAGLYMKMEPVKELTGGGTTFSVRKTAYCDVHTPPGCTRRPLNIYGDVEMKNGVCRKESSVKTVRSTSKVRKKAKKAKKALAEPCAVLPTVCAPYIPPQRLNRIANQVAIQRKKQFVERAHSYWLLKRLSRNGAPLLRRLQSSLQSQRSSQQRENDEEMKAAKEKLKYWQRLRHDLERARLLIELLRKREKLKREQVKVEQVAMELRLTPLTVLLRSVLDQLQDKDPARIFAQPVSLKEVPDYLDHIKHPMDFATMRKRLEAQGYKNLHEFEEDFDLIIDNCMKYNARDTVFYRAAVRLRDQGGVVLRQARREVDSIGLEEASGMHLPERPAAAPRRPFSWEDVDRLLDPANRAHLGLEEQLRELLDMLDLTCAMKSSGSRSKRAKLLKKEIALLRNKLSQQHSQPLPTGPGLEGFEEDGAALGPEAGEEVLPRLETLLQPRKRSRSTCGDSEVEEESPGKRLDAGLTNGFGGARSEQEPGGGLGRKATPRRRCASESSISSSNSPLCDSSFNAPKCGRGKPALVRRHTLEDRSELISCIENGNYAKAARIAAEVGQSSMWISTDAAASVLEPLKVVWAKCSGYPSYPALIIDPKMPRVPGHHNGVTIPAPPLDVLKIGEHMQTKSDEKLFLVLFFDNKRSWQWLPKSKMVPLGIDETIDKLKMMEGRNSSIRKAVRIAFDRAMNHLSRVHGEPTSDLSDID

Target | probe-labelled cysteine peptide fold change
BCKDHB_P21953_361_VCGYDTPFPHIFEPFYIPDK (UniProt P21953) | 0.155
CEPT1_Q9Y6K0_11+30_CGDSHPESPVGFGHMSTTGCVLNK (UniProt Q9Y6K0) | -2.17
CAND1_Q86VP6_802_CVAALTR (UniProt Q86VP6) | -0.156
BTBD10_Q9BSF8_86_TESQLTPCIR (UniProt Q9BSF8) | -1.07
CAMK2B_Q13554_116_EYYSEADASHCIQQILEAVLHCHQMGVVHR (UniProt Q13554) | 0.141
BRIX1_Q8TDN6_52_RHATAEEVEEEERDRIPGPVCK (UniProt Q8TDN6) | -0.296
CASP2_P42575_30_ILGVCGMHPHHQETLKK (UniProt P42575) | -1.14
CBX1_P83916_156_CPQVVISFYEER (UniProt P83916) | -0.00934
CDK5_Q00535_117_GLGFCHSR (UniProt Q00535) | 0.158
BRAP_Q7Z569_47_TTLASAVACLEGK (UniProt Q7Z569) | -0.245
CCAR2_Q8N163_515_RNAETPEATTQQETDTDLPEAPPPPLEPAVIARPGCVNLSLHGIVEDR (UniProt Q8N163) | -0.245
CARD9_Q9H257_402_ADELQLQVFQCEAQLLAVEGR (UniProt Q9H257) | 0.639
BHLHE22_Q8NFJ8_156_GSVAESSGGEQSPDDDSDGRCELVLR (UniProt Q8NFJ8) | -0.217
CDC42_P60953_105_EKWVPEITHHCPK (UniProt P60953) | -0.929
CARM1_Q86X55_438_AGDTLSGTCLLIANK (UniProt Q86X55) | 0.146
CELF1_Q92879_119_CTENDIR (UniProt Q92879) | 0.276
CAD_P27708_2161_FGSTQEYEACFGQFILTPHIMTR (UniProt P27708) | 0.111
AVEN_Q9NQS1_169_EWDSEASCPK (UniProt Q9NQS1) | -2.39
CHORDC1_Q9UHD1_86_ELCELK (UniProt Q9UHD1) | 0.205

Target | probe-labelled cysteine peptide fold change
CELF2_O95319_174_GCAFVTFSTR (UniProt O95319) | 0.0429
CENPF_P49454_339_CRDELVR (UniProt P49454) | 0.506
CDC45_O75419_267_HNHRNEDEENTLSVDCTR (UniProt O75419) | -0.279
CBX8_Q9HC52_142_NMGLSPPASSTSTSSTCR (UniProt Q9HC52) | -0.373
BIRC6_Q9NR09_3773_TAIENATVAFFLQCISCHPNNQK (UniProt Q9NR09) | 0.136
CFL1_P23528_39_AVLFCLSEDK (UniProt P23528) | 0.0485
C17orf75_Q9HAS0_265_FLSVASLQGLIHEGTMTSLCMAMTEEQHK (UniProt Q9HAS0) | -0.756
CHORDC1_Q9UHD1_59_RTTDFSDFLSIVGCTK (UniProt Q9UHD1) | -0.292
BOP1_Q14137_108_TTEEQVQASTPCPR (UniProt Q14137) | -0.638
CEP170_Q5SW79_30_EMIFVGRDDCELMLQSR (UniProt Q5SW79) | 0.0343
CASP10_Q92851_169_IDEDNLTCLEDLCK (UniProt Q92851) | 0.0728
CBR1_P16152_122_DVCTELLPLIK (UniProt P16152) | 0.509
CBX4_O00257_185_EAPSPTCPDLGAK (UniProt O00257) | -0.0437
CBR1_P16152_226_ILLNACCPGWVR (UniProt P16152) | -0.297
CEP192_Q8TEP8_1562_APVEVAPCADVVTR (UniProt Q8TEP8) | -0.285
BRD1_O95696_294_TDDDRWGHVVCALWIPEVGFANTVFIEPIDGVR (UniProt O95696) | 0.0676
CHPF_Q8IZ52_243_YCHGGFGVLLSR (UniProt Q8IZ52) | 0.255
CEPT1_Q9Y6K0_30_CGDSHPESPVGFGHMSTTGCVLNK (UniProt Q9Y6K0) | -2.51

— the supplement of paper PMC12067093, “Discovery and optimisation of a covalent ligand for TRIM25 and its application to targeted protein ubiquitination” (Chemical Science, 2025)
